The values that follow come from the supplement of paper PMC10933113.

The structures appear in SMILES notation. Structures can show the parent of a compound that is named as a salt. ± gives the uncertainty stated by the source.

In the test the test system is THP-1. Put plainly: CD86 surface expression induction over DMSO control (% over DMSO); higher = stronger dendritic cell activation. The conditions noted are these: exposure time: 24 h. The procedure:
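hCLAT-like CD54 and CD86 surface expression on THP1 cells after 24 h exposure at a single concentration (highest non-cytotoxic concentration, or 100-200 µM if not cytotoxic). Flow cytometry (iQue) was run on 5,000 live cells.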
In the case of `c1ccc(-c2cccc(-c3ccccc3)c2)cc1` [1,1':3',1''-Terphenyl] (200 µM), the “CD86 surface expression induction” value was 17.1 ± 26. The result for `C=C1C[C@@H]2[C@H](CC[C@]3(C)C(=O)CC[C@@H]23)[C@@]2(C)C=CC(=O)C=C12` [Exemestane] (100 µM) reads 12.3 ± 25. In the case of `CCOC(=O)CC(SP(=S)(OC)OC)C(=O)OCC` (stereo not given) [Malathion] (100 µM), the “CD86 surface expression induction” value was -0.63 ± 4.7. The result for `O=C1C=CC(=O)c2ccccc21` (10 µM) reads 366 ± 22; that for `COc1ccccc1N` [2-Methoxyaniline hydrochloride] (100 µM), -19.9 ± 30; that for `N#CCC#N` [Propanedinitrile] (199 µM), -2.3 ± 0.49. The result for `CC(C)CC(C)Nc1ccc(Nc2ccccc2)cc1` (stereo not given) [N-(1,3-Dimethylbutyl)-N'-phenyl-p-phenylenediamine] (10 µM) reads 59.8 ± 11; that for `CS/C(C)=N\OC(=O)N(C)SN(C)C(=O)O/N=C(\C)SC` [Thiodicarb] (10 µM), -14.6 ± 7.8; that for `O=C(O)c1ccccc1C(=O)Nc1cccc2ccccc12` [Naptalam*] (200 µM), 78.5 ± 110. The value for `O=C(N/N=C/c1ccc([N+](=O)[O-])o1)c1cc([N+](=O)[O-])cc([N+](=O)[O-])c1O` [Nifursol] (200 µM) was 8.52 ± 13; that for `C=CC(=O)OCC(COC(=O)C=C)(COC(=O)C=C)COC(=O)C=C` [Pentaerythritol tetraacrylate] (10 µM) was 8.9 ± 7.2; that for `O=C1C(Cl)=C(Cl)C(=O)C(Cl)=C1Cl` [Chloranil] (100 µM) was 16.6 ± 9.4. In the case of `NNC(N)=S` [Thiosemicarbazide] (10 µM), the “CD86 surface expression induction” value is -15.6 ± 6.4. Regarding `O=[N+]([O-])c1cc(C(F)(F)F)c(Cl)c([N+](=O)[O-])c1Cl` [2,4-Dichloro-1,3-dinitro-5-(trifluoromethyl)benzene] (10 µM), the “CD86 surface expression induction” value is 34.2 ± 15.

Consider `CCCCOCN(C(=O)CCl)c1c(CC)cccc1CC` [Butachlor] (10 µM), for which the “CD86 surface expression induction” value is -11.7 ± 10.

`CCCCNC(=O)OCC#CI` [Carbamic acid, butyl-, 3-iodo-2-propynyl ester] (10 µM): the “CD86 surface expression induction” value is -9.06 ± 2.4.

`CCOC(=O)NC(=S)Nc1ccccc1NC(=S)NC(=O)OCC` [Thiophanate] (100 µM): the “CD86 surface expression induction” value came to 10.2 ± 18. The result for `CCNc1nc(NC(C)(C)C)nc(SC)n1` [Terbutryn] (100 µM) reads 0.6 ± 2.4; that for `Nc1ccc([N+](=O)[O-])cc1N` [4-Nitro-1,2-phenylenediamine] (100 µM), -1.29 ± 1.9. The result for `OCc1ccco1` [Furfuryl alcohol] (201 µM) reads 5.82 ± 11; that for `CCS(=O)(=O)CCSP(=O)(OC)OC` [Demeton-S-methylsulphon] (10 µM), -12.6 ± 14; that for `CCOP(=S)(OCC)SC(CCl)N1C(=O)c2ccccc2C1=O` (stereo not given) [Dialifor] (100 µM), 0.69 ± 0.85. The result for `[Cl][Cd][Cl]` [Cadmium II chloride] (200 µM) reads 51.1 ± 5.8.

Take `CN(C)c1ccc(N)cc1` [N,N-Dimethyl-p-phenylenediamine] (100 µM): the “CD86 surface expression induction” value turned out to be 44.5 ± 46. The result for `CC(C)OC(=S)S` [Proxan-sodium] (10 µM) reads -16.7 ± 6.5; that for `CCC(C)(NC(=O)c1cc(Cl)c(C)c(Cl)c1)C(=O)CCl` (stereo not given) [Zoxamide] (10 µM), -5.9 ± 2.3; that for `COc1ccc(O)c(C(C)(C)C)c1` [2-tert-Butyl-4-methoxyphenol] (200 µM), -4.34 ± 6.1. The result for `Nc1ccc(Cl)cc1N` [4-Chloro-1,2-diaminobenzene*] (200 µM) reads 71.3 ± 120; that for `[OH-].c1cc[c]([Sn+]([c]2ccccc2)[c]2ccccc2)cc1` [Triphenyltin hydroxide] (10 µM), 77.3 ± 9.9. The result for `NNCc1ccccc1` (100 µM) reads 2.81 ± 0.59; that for `COc1ccc2[nH]cc(CCN(C(C)C)C(C)C)c2c1` [5-Methoxy-N,N-diisopropyltryptamine hydrochloride] (224.7 µM), -4.94 ± 3.2.

With `CC(C)=CC1C(C(=O)OCc2coc(Cc3ccccc3)c2)C1(C)C` (stereo not given) [Resmethrin] (200 µM), the “CD86 surface expression induction” value was found to be 16.4 ± 4.8.

As for `CN(C)S(=O)(=O)N(SC(F)(Cl)Cl)c1ccccc1` [Dichlofluanid] (10 µM), the “CD86 surface expression induction” value was 88.09 ± 0.57. The value for `Nc1ccc2ccccc2c1` [2-Naphthylamine] (100 µM) was 68.7 ± 65. The value for `CN(C)c1ccc(N(C)C)cc1` [*N,N,N',N'-Tetramethyl-p-phenylenediamine] (200 µM) was 52.4 ± 59; that for `CN1C[C@H](C(=O)N[C@]2(C)O[C@@]3(O)[C@@H]4CCCN4C(=O)[C@H](Cc4ccccc4)N3C2=O)C=C2c3cccc4[nH]cc(c34)C[C@H]21` [Ergotamine D-tartrate*] (79 µM) was 63 ± 77. The value for `Cl/C=C\C[N+]12CN3CN(CN(C3)C1)C2` [Chloroallyl methenamine chloride] (10 µM) was -4.14 ± 1.1; that for `CC(C)(C)C(=O)CCl` [1-Chloro-3,3-dimethyl-butan-2-one] (200 µM) was -2.11 ± 2.4. `CC(C)Nc1ccc(Nc2ccccc2)cc1` [N-Isopropyl-N'-phenyl-p-phenylenediamine] (10 µM): the “CD86 surface expression induction” value worked out at 91.4 ± 6.8. The value for `Nc1ccc(N)cc1` [1,4-Benzenediamine] (10 µM) was 29.
